According to the supplement of paper PMC10849652:
Targets with a hit are over-represented here; the source holds about 8,800 in all. About 0.5% of all pairs of compound and target were hits.

Tests used:
Experiment in all cases: log2 fold change, soluble protein after heating vs DMSO (PISA); higher = thermal stabilisation; K562 lysate, 10 uM; active = over 0.2 and 3.5 SD of the protein, either way, in both replicates (recomputed)
[1] = compound: CCCS(=O)(=O)Nc1ccc(F)c(C(=O)c2c[nH]c3ncc(-c4ccc(Cl)cc4)cc23)c1F [vemurafenib]
Method in brief: (§1)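 Soluble protein was defined as the supernatant remaining after 21,000xg for 90 min, following pooling of heated aliquots and adjustment to 0.5% NP-40 at 4°C. Before that, crude K562 extract at 1 mg/mL protein in PBS pH 7.4 with 1 mM MgCl2 was treated with 10 μM compound for 30 min and heated for 3 min across 48°C-58°C. Quantification used TMTpro 16plex LC-MS/MS with channel sums equalised, and values are log-two fold changes in thermal stability relative to solvent controls from duplicates.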

[2] = compound: CCCS(=O)(=O)Nc1ccc(F)c(C(=O)c2c[nH]c3ncc(Cl)cc23)c1F
Method in brief: as §1

[3] = compound: CCN(CCCOc1ccc2c(Nc3cc(CC(=O)Nc4cccc(F)c4)[nH]n3)ncnc2c1)CCOP(=O)(O)O [barasertib]
Method in brief: as §1

[4] = compound: CC[C@@H]1C(=O)N(C)c2cnc(Nc3ccc(C(=O)NC4CCN(C)CC4)cc3OC)nc2N1C1CCCC1
Method in brief: as §1

[5] = compound: CC[C@@H]1C(=O)N(C)c2cnc(Nc3ccc(C(=O)N[C@H]4CC[C@H](N5CCN(CC6CC6)CC5)CC4)cc3OC)nc2N1C(C)C [volasertib]
Method in brief: as §1

[6] = compound: CCn1c(C(=O)N(C2CC2)C2CC2)cc2c3c(ncn3C)c(Nc3cc(C)n(C)n3)nc21
Method in brief: as §1

[7] = compound: CCn1cc(-c2ccnc3[nH]c(-c4cccc(CN(C)C)c4)cc23)c(-c2ccc(NC(=O)N(C)C)cc2)n1
Method in brief: as §1

[8] = compound: CN1CCC(CNc2ccc3ncc(-c4cccc(OC(F)(F)F)c4)n3n2)CC1
Method in brief: as §1

[9] = compound: CN1CCN(CCOc2cc(OC3CCOCC3)c3c(Nc4c(Cl)ccc5c4OCO5)ncnc3c2)CC1 [saracatinib]
Method in brief: as §1

[10] = compound: CN1CCN(c2nc(C3=C(c4c[nH]c5ccccc45)C(=O)NC3=O)c3ccccc3n2)CC1 [sotrastaurin]
Method in brief: as §1

[11] = compound: CN1CC[C@H](c2c(O)cc(O)c3c(=O)cc(-c4ccccc4Cl)oc23)[C@H](O)C1 [alvocidib]
Method in brief: as §1

[12] = compound: CN1CCc2c(c3ccccc3n2Cc2ccc(C(=O)NO)cc2)C1 [Tubastatin A]
Method in brief: as §1

[13] = compound: CNC(=O)C1=CC=CC=C1NC2=NC(=NC=C2Cl)NC3=C(C=C(C=C3)N4CCOCC4)OC
Method in brief: as §1

[14] = compound: CNC(=O)c1ccc(Nc2ncc(C(F)(F)F)c(NCc3nccnc3N(C)S(C)(=O)=O)n2)cc1 [defactinib]
Method in brief: as §1

[15] = compound: CNc1nc(-c2ccc3c(N)n[nH]c3c2)cc(N2C[C@@H](C(=O)NC3CCCCC3)CC[C@H]2C)n1
Method in brief: as §1

[16] = compound: COC(=O)N[C@@H](C)CNc1nccc(-c2cn(C(C)C)nc2-c2cc(Cl)cc(NS(C)(=O)=O)c2F)n1 [encorafenib]
Method in brief: as §1

[17] = compound: COC(=O)[C@H](CCSC)NC(=O)C1=C(C=C(C=C1)NC[C@H](CS)N)C2=CC=CC=C2
Method in brief: as §1

[18] = compound: COc1cc(Nc2ncc3c(n2)-c2ccc(Cl)cc2C(c2c(F)cccc2OC)=NC3)ccc1C(=O)O [alisertib]
Method in brief: as §1

[19] = compound: COc1cc2nc(-c3cc(F)ccc3O)nc(N[C@@H]3CNC[C@H]3C(C)(C)O)c2cc1OC
Method in brief: as §1

[20] = compound: COc1cc2ncnc(Nc3ccc(F)c(Cl)c3)c2cc1OCCCN1CCOCC1 [gefitinib]
Method in brief: as §1

Measured: log2 fold change

TUT4 (UniProt Q5TAX3)
Chain of UniProt Q5TAX3 (Q5TAX3 whole entry, looked up): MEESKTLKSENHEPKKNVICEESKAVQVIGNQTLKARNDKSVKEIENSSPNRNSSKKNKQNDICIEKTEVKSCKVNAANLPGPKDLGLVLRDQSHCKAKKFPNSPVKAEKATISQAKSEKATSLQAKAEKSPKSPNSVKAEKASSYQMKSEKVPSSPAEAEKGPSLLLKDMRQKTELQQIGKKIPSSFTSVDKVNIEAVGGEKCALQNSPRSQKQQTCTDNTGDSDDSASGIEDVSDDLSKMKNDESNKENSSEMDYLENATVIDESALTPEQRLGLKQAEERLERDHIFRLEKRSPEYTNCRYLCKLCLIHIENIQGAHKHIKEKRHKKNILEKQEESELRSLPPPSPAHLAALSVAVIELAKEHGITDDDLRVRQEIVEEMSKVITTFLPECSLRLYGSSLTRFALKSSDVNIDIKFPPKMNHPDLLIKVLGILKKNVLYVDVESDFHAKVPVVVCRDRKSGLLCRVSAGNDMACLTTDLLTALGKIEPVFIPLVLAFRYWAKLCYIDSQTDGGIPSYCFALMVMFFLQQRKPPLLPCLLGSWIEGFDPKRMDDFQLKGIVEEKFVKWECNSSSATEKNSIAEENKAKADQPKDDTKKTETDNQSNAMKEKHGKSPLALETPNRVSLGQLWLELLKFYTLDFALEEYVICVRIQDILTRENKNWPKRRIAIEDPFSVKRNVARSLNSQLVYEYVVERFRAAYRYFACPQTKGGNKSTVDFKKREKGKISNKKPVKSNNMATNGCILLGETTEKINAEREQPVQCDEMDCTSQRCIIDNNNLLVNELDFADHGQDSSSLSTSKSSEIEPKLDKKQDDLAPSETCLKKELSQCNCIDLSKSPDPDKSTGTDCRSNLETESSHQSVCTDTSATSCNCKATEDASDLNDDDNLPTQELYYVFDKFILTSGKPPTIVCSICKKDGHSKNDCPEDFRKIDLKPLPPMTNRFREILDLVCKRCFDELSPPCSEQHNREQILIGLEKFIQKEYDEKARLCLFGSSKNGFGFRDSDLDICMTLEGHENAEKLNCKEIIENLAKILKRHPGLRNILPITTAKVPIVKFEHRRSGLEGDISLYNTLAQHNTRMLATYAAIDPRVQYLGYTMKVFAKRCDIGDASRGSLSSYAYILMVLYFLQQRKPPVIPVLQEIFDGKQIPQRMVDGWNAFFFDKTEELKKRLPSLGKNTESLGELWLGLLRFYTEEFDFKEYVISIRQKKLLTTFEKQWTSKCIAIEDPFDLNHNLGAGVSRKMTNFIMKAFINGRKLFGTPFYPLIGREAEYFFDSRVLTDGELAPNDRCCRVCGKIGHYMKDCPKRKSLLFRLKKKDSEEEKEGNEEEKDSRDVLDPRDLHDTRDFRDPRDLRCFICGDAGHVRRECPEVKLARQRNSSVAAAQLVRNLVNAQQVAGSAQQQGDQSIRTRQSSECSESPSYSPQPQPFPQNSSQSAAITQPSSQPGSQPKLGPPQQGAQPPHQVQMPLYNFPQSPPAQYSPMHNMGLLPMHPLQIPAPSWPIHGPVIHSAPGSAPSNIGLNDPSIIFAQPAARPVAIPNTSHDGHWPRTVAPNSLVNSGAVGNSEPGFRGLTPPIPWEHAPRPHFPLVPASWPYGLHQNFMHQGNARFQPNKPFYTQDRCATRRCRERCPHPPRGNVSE
inactive: [1] 0.091 | [2] -0.007 | [3] 0.024 | [4] -0.021 | [5] -0.06 | [6] 0.031 | [7] -0.085 | [8] 0.083 | [9] -0.01 | [10] 0.035 | [11] -0.022 | [12] -0.1 | [13] -0.001 | [14] 0.002 | [15] 0.039 | [16] 0.059 | [17] 0.125 | [18] 0.01 | [19] -0.014 | [20] -0.007

TPP2 (UniProt Q5VZU9)
inactive: [1] 0.003 | [2] 0.061 | [3] -0.002 | [4] 0.014 | [5] 0.003 | [6] -0.005 | [7] -0.147 | [8] 0.088 | [9] -0.022 | [10] 0.044 | [11] -0.099 | [12] -0.121 | [13] 0.092 | [14] 0.062 | [15] 0.068 | [16] -0.076 | [17] 0.058 | [18] 0.006 | [19] 0.076 | [20] 0.011

TTI1 (UniProt O43156)
inactive: [1] 0.006 | [2] -0.012 | [3] 0.055 | [4] -0.093 | [5] -0.026 | [6] 0.006 | [7] -0.074 | [8] 0.019 | [9] -0.003 | [10] 0.006 | [11] 0 | [12] -0.163 | [13] 0.015 | [14] 0.022 | [15] -0.035 | [16] 0.022 | [17] 0.026 | [18] -0.013 | [19] -0.011 | [20] -0.016

TK1 (UniProt P04183)
Chain of UniProt P04183 (P04183 whole entry, looked up): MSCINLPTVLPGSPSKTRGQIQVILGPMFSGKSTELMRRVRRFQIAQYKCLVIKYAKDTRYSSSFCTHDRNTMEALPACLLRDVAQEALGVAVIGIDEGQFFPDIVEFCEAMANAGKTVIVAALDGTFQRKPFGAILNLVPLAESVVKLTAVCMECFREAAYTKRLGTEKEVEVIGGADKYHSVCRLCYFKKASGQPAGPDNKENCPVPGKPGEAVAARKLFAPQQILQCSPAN
inactive: [1] 0.022 | [2] 0.013 | [3] -0.007 | [4] 0.009 | [5] 0.031 | [6] -0.008 | [7] -0.124 | [8] 0.104 | [9] -0.002 | [10] 0.002 | [11] -0.051 | [12] 0.004 | [13] 0.006 | [14] -0.011 | [15] 0.032 | [16] -0.018 | [17] -0.025 | [18] -0.002 | [19] 0.017 | [20] 0.013

UFM1 (UniProt P61960)
Chain of UniProt P61960 (P61960 whole entry, looked up): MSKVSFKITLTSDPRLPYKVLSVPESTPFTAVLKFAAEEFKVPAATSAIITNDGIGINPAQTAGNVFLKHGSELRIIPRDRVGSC
inactive: [1] -0.249 | [2] -0.035 | [3] 0.039 | [4] 0.044 | [5] 0.047 | [6] 0.014 | [7] 0.491 | [8] -0.338 | [9] 0.016 | [10] 0.028 | [11] 0.253 | [12] 0.102 | [13] 0.037 | [14] 0.136 | [15] 0.088 | [16] 0.023 | [17] -0.076 | [18] 0.038 | [19] -0.08 | [20] -0.116

TMOD1 (UniProt P28289)
Chain of UniProt P28289 (P28289 whole entry, looked up): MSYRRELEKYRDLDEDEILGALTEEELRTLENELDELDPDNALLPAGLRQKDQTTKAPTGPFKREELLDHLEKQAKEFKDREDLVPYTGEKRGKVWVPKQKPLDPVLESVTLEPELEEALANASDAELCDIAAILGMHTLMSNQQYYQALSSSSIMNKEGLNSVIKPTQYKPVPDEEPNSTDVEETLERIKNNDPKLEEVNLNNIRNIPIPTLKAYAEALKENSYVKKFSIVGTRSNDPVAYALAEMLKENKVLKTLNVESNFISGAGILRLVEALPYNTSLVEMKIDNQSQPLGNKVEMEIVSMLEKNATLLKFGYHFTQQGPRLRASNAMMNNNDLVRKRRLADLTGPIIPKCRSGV
inactive: [1] -0.015 | [2] -0.02 | [3] 0.027 | [4] -0.027 | [5] -0.031 | [6] -0.024 | [7] 0.041 | [8] -0.031 | [9] -0.001 | [10] -0.017 | [11] 0.017 | [12] -0.081 | [13] 0.042 | [14] 0.046 | [15] -0.009 | [16] -0.004 | [17] -0.002 | [18] 0.014 | [19] 0.016 | [20] -0.008

TBCE (UniProt Q15813)
Chain of UniProt Q15813 (Q15813 whole entry, looked up): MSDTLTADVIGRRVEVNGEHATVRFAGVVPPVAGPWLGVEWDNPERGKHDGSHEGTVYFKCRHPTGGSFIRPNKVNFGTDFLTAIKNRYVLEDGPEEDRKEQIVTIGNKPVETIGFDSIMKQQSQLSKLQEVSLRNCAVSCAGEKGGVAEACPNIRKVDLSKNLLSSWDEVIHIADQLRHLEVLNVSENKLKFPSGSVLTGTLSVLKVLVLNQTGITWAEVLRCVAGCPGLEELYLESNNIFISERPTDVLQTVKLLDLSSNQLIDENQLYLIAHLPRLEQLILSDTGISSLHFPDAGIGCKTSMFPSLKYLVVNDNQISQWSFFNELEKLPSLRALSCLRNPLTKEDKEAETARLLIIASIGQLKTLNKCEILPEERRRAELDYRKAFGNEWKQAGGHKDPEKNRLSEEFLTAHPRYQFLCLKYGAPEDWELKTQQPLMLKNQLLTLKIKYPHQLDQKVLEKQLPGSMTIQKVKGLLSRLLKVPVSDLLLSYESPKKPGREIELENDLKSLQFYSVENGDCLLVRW
active: [17] 0.265
inactive: [1] 0.04 | [2] 0.015 | [3] 0.024 | [4] -0.065 | [5] -0.082 | [6] 0.048 | [7] -0.044 | [8] -0.023 | [9] 0.013 | [10] 0.001 | [11] -0.008 | [12] -0.162 | [13] -0.026 | [14] 0.031 | [15] -0.028 | [16] -0.008 | [18] -0.008 | [19] -0.006 | [20] -0.006

TBL2 (UniProt Q9Y4P3)
Chain of UniProt Q9Y4P3 (Q9Y4P3 whole entry, looked up): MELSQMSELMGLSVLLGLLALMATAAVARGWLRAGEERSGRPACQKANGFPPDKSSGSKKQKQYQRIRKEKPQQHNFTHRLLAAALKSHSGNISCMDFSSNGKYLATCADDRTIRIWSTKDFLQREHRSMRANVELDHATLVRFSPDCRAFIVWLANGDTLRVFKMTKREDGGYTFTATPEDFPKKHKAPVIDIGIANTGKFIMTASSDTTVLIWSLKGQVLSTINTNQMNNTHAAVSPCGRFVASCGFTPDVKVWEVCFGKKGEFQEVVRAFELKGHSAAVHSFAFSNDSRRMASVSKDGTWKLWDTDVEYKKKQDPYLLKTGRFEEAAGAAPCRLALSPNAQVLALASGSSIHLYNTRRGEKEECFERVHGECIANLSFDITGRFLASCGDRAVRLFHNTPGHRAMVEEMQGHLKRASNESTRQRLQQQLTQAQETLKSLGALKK
inactive: [1] -0.016 | [2] -0.013 | [3] -0.015 | [4] -0.029 | [5] -0.034 | [6] -0.045 | [7] -0.029 | [8] 0.022 | [9] 0.027 | [10] 0.001 | [11] 0.018 | [12] -0.007 | [13] 0.023 | [14] 0.039 | [15] -0.003 | [16] 0.057 | [17] -0.036 | [18] 0.008 | [19] 0.055 | [20] -0.018

TPM3 isoform 2 (UniProt P06753)
Chain of UniProt P06753 (P06753 whole entry, looked up): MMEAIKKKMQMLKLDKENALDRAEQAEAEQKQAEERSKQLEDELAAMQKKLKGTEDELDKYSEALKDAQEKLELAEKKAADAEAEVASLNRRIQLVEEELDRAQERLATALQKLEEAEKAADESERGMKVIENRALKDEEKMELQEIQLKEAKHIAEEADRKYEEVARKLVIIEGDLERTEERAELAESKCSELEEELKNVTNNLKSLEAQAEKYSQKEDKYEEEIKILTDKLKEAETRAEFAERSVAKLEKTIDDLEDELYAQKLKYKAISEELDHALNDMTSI
inactive: [1] -0.052 | [2] -0.024 | [3] -0.016 | [4] -0.07 | [5] 0.007 | [6] 0.026 | [7] 0.196 | [8] -0.179 | [9] -0.009 | [10] 0.025 | [11] 0.03 | [12] 0.033 | [13] -0.012 | [14] 0 | [15] -0.144 | [16] 0 | [17] -0.071 | [18] 0 | [19] -0.024 | [20] 0.059

TMEM87B (UniProt Q96K49)
inactive: [1] -0.004 | [2] 0.047 | [3] 0.091 | [4] 0.018 | [5] 0.005 | [6] -0.006 | [7] 0.074 | [8] -0.032 | [9] -0.166 | [10] 0.026 | [11] 0.035 | [12] 0.044 | [13] -0.035 | [14] -0.032 | [15] -0.045 | [16] -0.055 | [17] 0.017 | [18] 0.004 | [19] 0.031 | [20] 0.018

TMPO (UniProt P42166)
inactive: [1] 0.027 | [2] -0.004 | [3] 0.04 | [4] -0.041 | [5] -0.025 | [6] 0.033 | [7] 0.026 | [8] 0.003 | [9] -0.017 | [10] -0.161 | [11] -0.196 | [12] -0.145 | [13] 0.002 | [14] 0.028 | [15] -0.003 | [16] 0.011 | [17] 0.174 | [18] -0.024 | [19] 0.012 | [20] 0.011

UBAP2L isoform 5 (UniProt Q14157)
Chain of UniProt Q14157 (Q14157 whole entry, looked up): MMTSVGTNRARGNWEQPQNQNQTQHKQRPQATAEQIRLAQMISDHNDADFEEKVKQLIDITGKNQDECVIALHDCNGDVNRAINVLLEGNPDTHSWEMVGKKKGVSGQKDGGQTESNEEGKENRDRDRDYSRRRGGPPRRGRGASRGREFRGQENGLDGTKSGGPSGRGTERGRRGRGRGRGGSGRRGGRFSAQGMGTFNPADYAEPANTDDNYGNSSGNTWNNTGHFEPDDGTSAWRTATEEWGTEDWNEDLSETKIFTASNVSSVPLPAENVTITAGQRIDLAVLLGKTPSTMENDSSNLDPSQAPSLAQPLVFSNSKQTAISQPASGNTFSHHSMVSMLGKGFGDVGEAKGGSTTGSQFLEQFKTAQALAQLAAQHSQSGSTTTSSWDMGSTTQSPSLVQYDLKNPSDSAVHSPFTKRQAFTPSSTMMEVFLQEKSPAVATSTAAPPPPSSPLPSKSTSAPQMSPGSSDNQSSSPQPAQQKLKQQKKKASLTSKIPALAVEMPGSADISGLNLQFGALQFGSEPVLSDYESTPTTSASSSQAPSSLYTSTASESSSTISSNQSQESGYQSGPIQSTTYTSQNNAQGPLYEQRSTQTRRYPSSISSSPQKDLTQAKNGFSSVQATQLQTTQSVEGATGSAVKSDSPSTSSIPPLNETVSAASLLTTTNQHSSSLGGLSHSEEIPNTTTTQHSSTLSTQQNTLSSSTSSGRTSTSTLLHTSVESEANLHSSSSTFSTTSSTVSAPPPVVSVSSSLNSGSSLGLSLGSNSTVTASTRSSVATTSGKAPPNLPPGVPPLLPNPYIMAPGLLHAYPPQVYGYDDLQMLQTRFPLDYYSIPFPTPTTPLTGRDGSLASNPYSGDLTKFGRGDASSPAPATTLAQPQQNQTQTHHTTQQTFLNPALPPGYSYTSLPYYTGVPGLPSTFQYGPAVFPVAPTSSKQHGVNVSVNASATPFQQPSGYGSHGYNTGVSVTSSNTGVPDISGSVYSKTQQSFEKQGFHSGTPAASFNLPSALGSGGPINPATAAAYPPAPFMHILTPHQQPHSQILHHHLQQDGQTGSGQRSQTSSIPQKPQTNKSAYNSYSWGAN
inactive: [1] -0.002 | [2] 0.025 | [3] 0.013 | [4] 0.023 | [5] -0.006 | [6] 0.013 | [7] 0.028 | [8] -0.01 | [9] 0.03 | [10] -0.002 | [11] 0.019 | [12] 0.008 | [13] 0.007 | [14] 0.016 | [15] 0.038 | [16] 0.041 | [17] -0.002 | [18] 0.027 | [19] 0.022 | [20] -0.031

UBTF (UniProt P17480)
inactive: [1] -0.024 | [2] 0.002 | [3] 0.011 | [5] -0.011 | [6] 0.002 | [7] 0.038 | [8] -0.067 | [9] 0.042 | [10] 0.023 | [11] 0.026 | [12] -0.135 | [13] -0.008 | [14] 0.007 | [15] 0.004 | [16] -0.002 | [17] 0.073 | [18] 0.055 | [19] -0.018 | [20] 0.045
active: [4] -0.291

TTC4 (UniProt O95801)
inactive: [1] 0.004 | [2] 0.05 | [3] -0.004 | [4] 0.008 | [5] -0.024 | [6] 0.007 | [7] -0.089 | [8] -0.027 | [9] 0.033 | [10] 0.005 | [11] -0.012 | [12] -0.183 | [13] 0.078 | [14] 0.004 | [15] 0.003 | [16] 0.021 | [17] -0.005 | [18] 0.008 | [19] -0.017 | [20] -0.003

TFPI (UniProt P10646)
Chain of UniProt P10646 (P10646 whole entry, looked up): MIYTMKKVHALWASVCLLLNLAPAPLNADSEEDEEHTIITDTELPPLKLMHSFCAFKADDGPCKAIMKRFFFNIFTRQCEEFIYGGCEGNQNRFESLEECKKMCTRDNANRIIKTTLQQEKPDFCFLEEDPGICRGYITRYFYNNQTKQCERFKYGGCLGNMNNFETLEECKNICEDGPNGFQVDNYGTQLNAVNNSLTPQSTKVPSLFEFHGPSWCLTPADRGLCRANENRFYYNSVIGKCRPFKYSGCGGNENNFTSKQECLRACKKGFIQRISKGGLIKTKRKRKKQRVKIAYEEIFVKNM
active: [7] 0.689
inactive: [1] -0.079 | [2] 0.005 | [3] 0.015 | [4] -0.019 | [5] 0.016 | [6] 0.093 | [8] -0.321 | [10] 0.167 | [11] 0.245 | [12] -0.012 | [13] 0.036 | [14] 0.056 | [16] 0.072 | [17] -0.017 | [18] -0.003 | [19] -0.128 | [20] 0.061
